Records with an inconclusive call do not appear. Where a call stands in place of a potency, no number is given. Activity calls are given as the source filed them. Calls follow the shape of the dose curve; as a rule, active = well fitted activation curve with a large enough effect in the repeat runs; inconclusive = weak or mixed curves; inactive = no such curve, though single readings can be large or run the other way.
Target: Aryl hydrocarbon receptor (Homo sapiens) (UniProt P35869)
Assay: qHTS assay to identify small molecule that activate the aryl hydrocarbon receptor (AhR) signaling pathway (AID 743085); also: nearly all actives have a fitted effect of over 15% in size;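 as to activation: HG2L7.5c1 human HepG2 liver cells with stably integrated DRE-driven firefly reporter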
Conditions: HepG2 AhR-luc (HG2L7.5c1), luciferase, 24 h; series mostly up to 70.3 µM
Excerpt: U.S. Tox21 Program National Center for Advancing Translational Sciences [NCATS] NIH Chemical Genomics Center [NCGC] U.S. Environmental Protection Agency [EPA] National Institutes of Environmental Health Sciences [NIEHS] National Toxicology Program [NTP] U.S. Food and Drug Administration [FDA] Tox21 Assay overview: The Aryl hydrocarbon Receptor (AhR), a member of the family of basic helix-loop-helix transcription factors, is crucial to adaptive responses to environmental changes. AhR mediates cellular responses to environmental pollutants such as aromatic hydrocarbons through induction of phase I and II enzymes but also interacts with other nuclear receptor signaling pathways. A cell based HepG2-AhR-luc assay (HG2L7.5c1 cell line, developed by Dr. Michael S. Denison, University of California at Davis, was used to assess the activation of AhR. HepG2 (human hepatocellular carcinoma) cells were stably transfected with an Ah receptor-responsive firefly luciferase reporter gene plasmid containing 20 dioxin responsive elements and luciferase reporter gene. Increased luciferase activity can be used to identify the compounds that induce AhR activation.
Tox21 Assay Protocol Summary: 4000 cells in 5 uL/well were dispensed into white wall/solid bottom 1536-well plates using a Multidrop Combi (Thermo Fisher Scientific Inc., Waltham, MA) dispenser. After the assay plates were incubated at 37C for 5 h, 23 nL of compound or DMSO vehicle was transferred to the assay plates by a pintool station (Kalypsys, San Diego, CA). The plates were incubated at 37C for 24 hr. After 1 ul/well of CellTiter-Fluor reagent (Promega, Madison, WI) was added into the assay plates using a Flying Reagent Dispenser (FRD) (Aurora Discovery, CA), the assay plates were incubated at 37C for 30 min. The fluorescence intensity in the plates was measured using a ViewLux plate reader (PerkinElmer, Shelton, CT), followed by the addition of 4 uL of ONE-Glo Luciferase Assay reagent (Promega) using an FRD (Aurora Discovery). After the assay plates were incubated at room temperature for 30 min, luminescence intensity was measured using a ViewLux plate reader (Perkin Elmer).
Potency is read from the fitted curve at half-maximal effect.

Aryl hydrocarbon receptor (Homo sapiens), sequence (P35869 whole entry, looked up): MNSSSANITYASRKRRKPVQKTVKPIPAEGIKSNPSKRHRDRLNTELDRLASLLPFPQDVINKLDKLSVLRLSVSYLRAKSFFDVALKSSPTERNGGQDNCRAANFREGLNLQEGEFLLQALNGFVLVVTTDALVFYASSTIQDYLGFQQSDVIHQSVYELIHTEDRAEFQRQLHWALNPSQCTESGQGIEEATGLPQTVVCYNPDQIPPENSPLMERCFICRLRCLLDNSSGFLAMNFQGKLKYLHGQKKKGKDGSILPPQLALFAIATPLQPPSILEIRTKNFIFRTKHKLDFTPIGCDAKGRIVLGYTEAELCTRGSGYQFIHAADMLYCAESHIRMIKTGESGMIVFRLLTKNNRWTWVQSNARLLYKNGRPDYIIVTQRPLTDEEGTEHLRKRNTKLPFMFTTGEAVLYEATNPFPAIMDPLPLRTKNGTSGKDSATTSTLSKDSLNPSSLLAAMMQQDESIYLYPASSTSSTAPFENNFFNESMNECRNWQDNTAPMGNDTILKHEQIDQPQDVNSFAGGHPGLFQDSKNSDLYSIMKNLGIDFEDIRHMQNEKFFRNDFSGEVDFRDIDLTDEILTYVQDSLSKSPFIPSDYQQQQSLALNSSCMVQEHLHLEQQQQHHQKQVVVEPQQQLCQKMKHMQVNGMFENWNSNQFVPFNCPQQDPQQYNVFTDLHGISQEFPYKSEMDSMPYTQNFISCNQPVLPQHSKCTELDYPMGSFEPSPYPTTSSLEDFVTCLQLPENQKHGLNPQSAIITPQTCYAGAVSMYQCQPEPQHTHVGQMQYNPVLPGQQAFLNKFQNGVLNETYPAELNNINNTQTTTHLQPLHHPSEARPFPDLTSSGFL

| SMILES | Potency |
| --- | --- |
| CCC(=O)c1ccc(O)cc1 | inactive |
| CCOC(=O)OCC/C(SC(=O)OCC)=C(\C)N(C=O)Cc1cnc(C)nc1N | inactive |
| COc1ccc(NS(=O)(=O)c2ccc(N)cc2)nn1 | inactive |
| CCCCCCCCCCCCCCCC(=O)NCCO | inactive |
| Cc1cc(O)c2c(c1)C(=O)c1cccc(O)c1C2=O | 26.7 µM (active) |
| CC(=O)N(CC(O)CO)c1c(I)c(C(=O)NCC(O)CO)c(I)c(C(=O)NCC(O)CO)c1I (stereo not given) | inactive |
| COc1cc([N+](=O)[O-])ccc1N | inactive |
| C[C@H](CCC(=O)O)[C@H]1CC[C@H]2[C@@H]3[C@H](O)C[C@@H]4C[C@H](O)CC[C@]4(C)[C@H]3C[C@H](O)[C@]12C | inactive |
| CC(Cl)COP(=O)(OCC(C)Cl)OCC(C)Cl (stereo not given) | inactive |
| Cn1c(=O)c2c(ncn2CC2OCCO2)n(C)c1=O | inactive |
| O=C1OC(=O)c2cc(Oc3ccc4c(c3)C(=O)OC4=O)ccc21 | inactive |
| OC[C@@H](O)[C@H](O)[C@@H](O)[C@@H](O)CO | inactive |
| CNC(=O)NC | inactive |
| CCN1CN(CC)CN(CC)C1 | inactive |
| CCC(CO)CO | inactive |
| CCCCCC(=O)OCC | inactive |
| NCCc1ccn[nH]1 | inactive |
| COc1cc2c(Nc3ccc(Br)cc3F)ncnc2cc1OCC1CCN(C)CC1 | inactive |
| SCCSCCS | inactive |
| CCC1COC(=O)O1 (stereo not given) | inactive |

| SMILES | Potency |
| --- | --- |
| CC(C)SCc1ccco1 | inactive |
| CC(=O)Nc1ncc([N+](=O)[O-])s1 | inactive |
| CC1=NN(c2ccc(S(=O)(=O)O)cc2)C(=O)C1N=Nc1ccccc1 (stereo not given) | 24.3 µM (active) |
| CCCCCCCCCCCCOC(C)=O | inactive |
| C=CCOc1cc(Cl)ccc1C(=O)NCCN(CC)CC | inactive |
| CCCCCCCCCCCCCCCCI | inactive |
| CCCCCCCCCCC | inactive |
| O=c1[nH]c(=O)c2ccccc2o1 | inactive |
| C=C(C)C(=O)OC1CC(C)CC(C)(C)C1 (stereo not given) | inactive |
| Cc1cc(C)cc([N+](=O)[O-])c1 | inactive |
| O=C1NC2NC(=O)NC2N1 (stereo not given) | inactive |
| CC(=O)OCCCc1ccccc1 | inactive |
| CCN(CCC#N)c1ccccc1 | inactive |
| C=CC(C)(O)CC/C=C(\C)CC (stereo not given) | inactive |
| O=C(O)/C=C/c1ccccc1 | inactive |
| Nc1cc(S(=O)(=O)O)ccc1S(=O)(=O)O | inactive |
| C=CCOCC(O)CCl (stereo not given) | inactive |
| CC1=CC[C@H](CC=O)C1(C)C | inactive |
| O=c1cc(O)c(Cl)c[nH]1 | inactive |
| CCCCCCCCCCCCCC(=O)OC | inactive |
